High-throughput results (PubChem)
A549 viability = kills or reduces viability of A549 cells in Nrf2 counter-screen. A549 ARE-Fluc cells, CellTiter-Fluor viability, 18-24 h. Potency, µM (series often up to 46 µM), for inactives: at the top dose activity change, negative = cytotoxicity, most hits filed as inhibitors. 390,000 compounds, 0.16% hits; note: potency is the fitted concentration of half-maximal effect; % is set by controls: 0 for no effect and ±100 for the full control effect
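A549 ARE_Fluc cells in 5% FBS OPTI-MEM were exposed to compounds in concentration-response for 18-24 h at 37 deg C. Viability was read by CellTiter-Fluor fluorescence (Ex 405/Em 525) after 30 min, before the luciferase read.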
Nrf2 inh = blocks Nrf2 signaling. A549 ARE-Fluc reporter, luciferase luminescence, 18-24 h. Potency, µM (titrated, usually from 46 µM), for the others: top-dose activity change, negative = inhibition, most hits filed as inhibitors. 360,000 compounds, 2.1% hits; note: potency is the fitted concentration of half-maximal effect; % is set by controls: 0 for no effect and ±100 for the full control effect; nearly all actives have a fitted effect of over 60% in size
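In this cell-based qHTS, ARE-driven firefly luciferase in A549 cells reports Nrf2 activity; the luminescent signal after BugLite lysis is the measured value, with a prior CellTiter-Fluor read for cell health.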
IDH1 R132H inh = human IDH1 R132H inhibition; O75874; IDH1-R132H enzyme, NADPH consumption, diaphorase/resazurin fluorescence; Potency, µM (doses to about 76.6 µM), for the others: at the top dose activity change, negative = inhibition, usual class: inhibitors; 390,000 compounds, 0.093% hits; AID 602179; note: potency is the fitted concentration of half-maximal effect; % is set by controls: 0 for no effect and ±100 for the full control effect; nearly all actives have a fitted effect of over 65% in size
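IDH1-R132H (0.5 ug/mL dispensed) in pH 7.5 Tris buffer was preincubated 30 min with compound, then given a substrate mix of 0.016 mM NADPH and 2 mM alpha-KG for 80 min at room temperature; remaining NADPH was read by diaphorase/resazurin fluorescence.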
rTrxR1 inhibitor = rat TrxR1 inhibition. AID 588453. O89049. 390,000 compounds, 1% hits. Potency, µM (doses to about 114 µM), for the others: top-dose activity change, negative = inhibition, hits mostly inhibitors. recombinant rTrxR1, NADPH fluorescence consumption, selenite substrate; note: potency is the fitted concentration of half-maximal effect; % is set by controls: 0 for no effect and ±100 for the full control effect; nearly all actives have a fitted effect of over 65% in size
Target sequence (O89049 whole entry, looked up): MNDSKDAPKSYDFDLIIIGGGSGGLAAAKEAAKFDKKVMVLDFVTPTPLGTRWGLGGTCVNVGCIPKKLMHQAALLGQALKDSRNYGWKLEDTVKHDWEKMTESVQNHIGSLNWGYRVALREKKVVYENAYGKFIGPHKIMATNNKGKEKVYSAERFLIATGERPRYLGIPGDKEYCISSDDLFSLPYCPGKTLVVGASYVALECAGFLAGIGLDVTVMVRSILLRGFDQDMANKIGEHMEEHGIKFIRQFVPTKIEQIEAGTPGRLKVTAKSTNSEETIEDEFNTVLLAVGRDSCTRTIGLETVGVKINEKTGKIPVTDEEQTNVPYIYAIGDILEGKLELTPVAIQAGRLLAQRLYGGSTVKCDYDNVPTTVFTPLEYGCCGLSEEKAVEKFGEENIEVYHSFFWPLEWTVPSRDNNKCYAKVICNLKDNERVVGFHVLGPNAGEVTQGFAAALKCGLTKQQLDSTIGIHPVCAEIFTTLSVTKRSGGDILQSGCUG
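Rat TrxR1 (90 nM in the dispensed reagent) was pre-reduced with 400 uM NADPH for 5 min at room temperature, then incubated with compound for 15 min. After 400 uM selenite was added, NADPH fluorescence (Ex 340/Em 450 nm) was followed for 8 min.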
Mito fusion act = inhibitors of mitochondrial division or activators of mitochondrial fusion; S. cerevisiae fusion-defective mutant growth rescue, CellTiterGlo 48 h; AID 485298; Potency, µM (highest dose often 46.1 µM), inactives show at the top dose growth rescue (activation), usual class: activators; 320,000 compounds, 0.23% hits; note: potency is the fitted concentration of half-maximal effect; % of control where 0% means no effect; nearly all actives have a fitted effect of over 45% in size
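Read-out: ATP-based luminescence (CellTiterGlo, 10 min ambient) reporting growth of fusion-defective ts yeast after 48 hours at 37C on glycerol/ethanol YPEG medium in the presence of compound.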
TrxR1 substrate = rat thioredoxin reductase 1 substrate activity; purified TrxR1 substrate turnover, NADPH consumption readout; Potency, µM (series often up to 114 µM), for inactives: at the highest dose activity change, negative = substrate turnover; AID 588456; 390,000 compounds, 0.01% hits; note: potency is the fitted concentration of half-maximal effect; % is set by controls: 0 for no effect and ±100 for the full control effect; nearly all actives have a fitted effect of over 50% in size
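Rat TrxR1, dispensed at 90 nM, was prereduced with 400 uM NADPH (final) for 5 min at ~22 deg C, then incubated with compound 15 min before 400 uM selenite. A first-read NADPH fluorescence drop versus no-compound background flagged substrates.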
IDH1 autofl = autofluorescence interference, mutant IDH1 hit counter-screen | shares compounds with IDH1 R132H inh | Resorufin detection reagent fluorescence interference, cell-free | inhibition of signal, % at 51.2 µM | 750 tested, under 10 active | AID 623980;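 note: 0% = wells with normal resorufin and full inhibition = wells lacking resorufin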
WT IDH1 inh = wild-type IDH1 (human) inhibition counterscreen; Potency, µM (highest dose often 115 µM), for the others: at the top dose activity change, negative = inhibition, most hits filed as inhibitors; 750 compounds, 9% hits; WT IDH1 enzyme, NADPH diaphorase/resazurin fluorescence; shares compounds with IDH1 R132H inh;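 note: potency is the fitted concentration of half-maximal effect; 0% = full WT IDH1 enzyme control and full inhibition = no enzyme wells; nearly all actives have a fitted effect of over 55% in size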
IDH1 R132H conf = confirmation of human mutant IDH1 inhibitors | 750 compounds, 83% hits | AID 624002 | Potency, µM (series often up to 76.6 µM), for inactives: top-dose activity change, negative = inhibition, actives largely listed as inhibitors | shares compounds with IDH1 R132H inh | IDH1 R132H enzyme, NADPH diaphorase/resazurin fluorescence; note: potency is the fitted concentration of half-maximal effect; nearly all actives have a fitted effect of over 50% in size
Starred values were filed as active, the others as inactive; ? = inconclusive; · = not tested or not shown; [ ] = dose if it differs, or a comment. Most compounds without a hit are left out; they make up all but 3.1% or so of the library. Calls come from the whole dose curve; as a rule, active = well fitted curve in the direction sought with a large enough effect; inconclusive = small, poorly fitted or top-dose-only effect, or another doubt; inactive = no such curve, though single readings can be large; an effect the other way counts as inactive or inconclusive.

SMILES	A549 viability	Nrf2 inh	IDH1 R132H inh	rTrxR1 inhibitor	Mito fusion act	TrxR1 substrate	IDH1 autofl	WT IDH1 inh	IDH1 R132H conf
Cc1ccc(NC(=O)CCc2nnc3n(C)c(=O)c4sccc4n23)cc1C	?	-6%[9.27 µM]	0%	41%	·	11%	·	·	·
Cc1cccc(N(CC(O)CN2CCCC2)S(=O)(=O)c2ccccc2)c1 (stereo unspecified)	-17%	-12%	1%	16%	-6%	11%	·	·	·
COc1cc(SC#N)ccc1N=Cc1c(C)[nH]n(-c2ccc(C)cc2C)c1=O	-11%	-27%	41µM*	-1%	-6%	-7%	2	14%	16µM*
CCCOC(=O)CSC1=C(C#N)C(c2ccccc2OCC)C(C#N)C(=O)N1 (stereo unspecified)	-17%	-24%	?	-25%	0%	-14%	-3	70%	45µM*
O=C(CSc1nc2nc(-c3cccs3)cc(C(F)(F)F)c2c(=O)[nH]1)Nc1ccc(F)c(F)c1	-14%	?	?	19%[57.1 µM]	-5%	21%[57.1 µM]	6	?	45µM*
NC(=O)CSc1nc2c(c(=O)n1-c1ccccc1)C1(CCCCC1)Cc1ccccc1-2	-15%	?	52µM*	15%	-4%	-1%	-2	0%	25µM*
C=CCn1cc(C(=O)NCc2ccco2)c(=O)c2cc(S(=O)(=O)N3CCCCCC3)ccc21	-19%	12µM*	?	-1%	0%	2%	2	13%	16µM*
CC(=O)N1c2ccc(S(=O)(=O)NCC3CCC(C(=O)Nc4cccc(C)c4)CC3)cc2CC1C (stereo unspecified)	-2%	?	-3%	14%	·	9%	·	·	·
CCn1cc(C(=O)N2CCN(c3ccc(F)cc3)CC2)c(=O)c2cc(S(=O)(=O)N3CCOCC3)ccc21	5%	-29%	-6%	4%	·	-1%	·	·	·
O=C(NC1CCCCC1)C(c1ccncc1)N(C(=O)c1ccco1)c1ccc(F)cc1 (stereo unspecified)	-25%	-19%	?	3%	-8%	2%	1	-1%	40µM*
CCOc1cc(/C=C(\C#N)C(=O)Nc2cccc(C(=O)O)c2)cc(Br)c1OC(=O)c1ccc(OC)cc1	-3%	28%	52µM*	-8%	-6%	-9%	8	71µM*	32µM*
CCOC(=O)N1CCN(c2cc(=O)n(-c3ccc(C)cc3)c(=O)[nH]2)CC1	7%	8%	7%	?	2%	9%[57.1 µM]	·	·	·
O=S1(=O)N=C(Oc2ccccc2C(F)(F)F)c2ccccc21	3%	?	·	·	·	·	·	·	·
Cc1nn(-c2ccccc2)c(C)c1/C=N/NC(=O)c1cc(-c2ccc(Br)s2)[nH]n1	-12%	?	2%	13%	?	6%	·	·	·
CCCCOC(=O)CSC1=C(C#N)C(c2ccccc2OC)C(C#N)C(=O)N1 (stereo unspecified)	2%	?	?	-12%	-3%	0%	-1	64%	45µM*
CC(=O)N1CCc2c(sc3c2c(=O)n(-c2cccc(Cl)c2C)c(=O)n3Cc2ccccc2C)C1	-20%	?	?	20%	·	4%	-4	40µM*	28µM*
COc1ccc(Cn2c(=O)c3oc4ccccc4c3n(Cc3cccc(C(F)(F)F)c3)c2=O)cc1	?	-4%	-4%	44%	·	5%	·	·	·
